Bioassay records (PubChem BioAssay)
Fam108B counter: mouse Fam108B serine hydrolase inhibitors, primary screen, counter-screen for RBBP9 inhibitor project, biochemical, fluorescence polarization; 300,000 tested, 0.33% active; recombinant Fam108B, FP-Rh probe fluorescence polarization; inhibition, % at 9.51 µM;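 active = inhibition above the screen mean inhibition plus 3 SD, computed separately per campaign, cut at about 18% in these data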;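 also: inhibitors lower polarization as less probe binds the enzyme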
LYPLA2 inh: LYPLA2 inhibitors, primary screen, counter-screen for PME1 inhibitor project, biochemical, fluorescence polarization, FP-Rh probe ABPP | Acyl-protein thioesterase 2 (Homo sapiens), O95372 | recombinant LYPLA2 | inhibition, % at 5.9 µM | 320,000 tested, 0.38% active;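 active = inhibition above the screen-wide mean plus 3 SD, limit set per campaign, cut at about 26% in these data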
LYPLA1 counter: LYPLA1 inhibitors, primary screen, counter-screen for PME1 inhibitor project, biochemical, fluorescence polarization, FP-Rh probe ABPP. recombinant LYPLA1. AID 2174, 2009. Acyl-protein thioesterase 1 (Homo sapiens), O75608. inhibition, % at 5.9 µM. 320,000 tested, 0.16% active;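 active = inhibition above the mean of all tested compounds plus 3 SD, set per campaign, cut at about 14% in these data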;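 also: inhibitors block serine hydrolase probe labeling of LYPLA1 so polarization falls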
Target sequence (O75608 whole entry, looked up): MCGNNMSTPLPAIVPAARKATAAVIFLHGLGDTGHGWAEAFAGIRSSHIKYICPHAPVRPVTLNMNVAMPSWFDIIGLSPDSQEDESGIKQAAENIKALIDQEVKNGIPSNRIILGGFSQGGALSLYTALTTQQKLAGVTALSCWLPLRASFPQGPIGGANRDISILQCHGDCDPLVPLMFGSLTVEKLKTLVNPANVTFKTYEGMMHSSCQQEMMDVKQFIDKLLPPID
PREPL inhibitor: PREPL enzyme inhibitors, primary screen, biochemical, fluorescence polarization | inhibition, % at 5.96 µM | 320,000 tested, 0.68% active | recombinant PREPL, fluorescence polarization activity-based probe | AID 2751, 2010 | Prolyl endopeptidase-like (Homo sapiens), Q4J6C6; in the data active = inhibition above about 43%
GSTO1 counter: inhibitors of recombinant GSTO1, primary screen, counter-screen for RBBP9 inhibitor project, biochemical, fluorescence polarization. inhibition, % at 5.96 µM. activity-based probe fluorescence polarization. 300,000 tested, 1.1% active. Glutathione S-transferase omega-1 (Homo sapiens), P78417. AID 1974, 2009;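 active = inhibition above the campaign mean inhibition plus 3 SD, cut at about 35% in these data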
Target sequence (P78417 whole entry, looked up): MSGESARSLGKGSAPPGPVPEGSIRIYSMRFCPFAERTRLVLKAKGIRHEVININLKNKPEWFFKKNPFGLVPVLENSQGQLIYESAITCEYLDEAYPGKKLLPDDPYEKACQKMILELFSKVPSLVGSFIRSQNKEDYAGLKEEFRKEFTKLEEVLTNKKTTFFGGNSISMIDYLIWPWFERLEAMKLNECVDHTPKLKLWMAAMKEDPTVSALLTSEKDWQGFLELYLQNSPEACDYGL
PME-1 inh: PME-1 inhibitors via competitive probe labeling, primary screen, biochemical, fluorescence polarization, FP-Rh probe, HTS | 320,000 tested, 0.53% active | inhibition, % at 5.9 µM | recombinant PME-1 | Protein phosphatase methylesterase 1 (Homo sapiens), Q9Y570;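 active = inhibition above the campaign mean of all compounds plus 3 SD, cut at about 26% in these data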;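 also: competitive labeling of PME-1 active site by serine hydrolase directed probe; inhibitors block probe labeling so polarization falls and inhibition rises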
GSTO1 inh conf: GSTO1 inhibitor hit confirmation, counter-screen for RBBP9 inhibitor project, biochemical, fluorescence polarization, triplicate; shares compounds with GSTO1 counter; recombinant GSTO1, probe fluorescence polarization; inhibition, % at 5.96 µM; 2,400 tested, 54% active;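 active = inhibition above the primary screen's cutoff, its mean inhibition plus 3 SD, cut at about 35% in these data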;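 also: loss of polarization as inhibitors block binding of rhodamine sulfonate ester activity probe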
GSTO1 ABPP inh: inhibitors of purified human GSTO1, late-stage follow-up, biochemical, gel ABPP, SE-Rh probe, percent inhibition. recombinant GSTO1, gel ABPP SE-Rh probe fluorescence. AID 463110, 2010. inhibition, % at 1 µM. 130 tested, 30% active. shares compounds with GSTO1 counter;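 active = inhibition of the enzyme GSTO1 above about 75%, limit read from the data; inactive = inhibition below that limit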
Each line names hits and unclear results; the compound was inactive in the other large screens (follow-up assays come after a bar, where shown). The list is not random: actives were taken first. Their share in the collection is about 2%.

Clc1ss/c(=N\c2ccccn2)c1Cl	GSTO1 counter 61.4 | GSTO1 inh conf 44.6
O=C(O)C1=C[C@H](c2ccc(C(F)(F)F)cc2)C[C@H](OCc2ccc(CO)cc2)O1	none
O=c1ccc(-c2ccccc2)nn1Cc1ccccc1	none
CC(=O)Oc1ccc(N(C(C)=O)S(=O)(=O)c2cccs2)c2ccccc12	GSTO1 counter 51.8 | GSTO1 inh conf inactive
COc1ccc(CNC(=O)CSCc2ccccc2Cl)cc1	none
O=C1c2cccc3cccc(c23)C(=O)N1OS(=O)(=O)c1ccccc1	none
N#C/C(=C\c1c(N2CCC(C(N)=O)CC2)nc2ccccn2c1=O)C(=O)NCc1ccco1	GSTO1 counter 45 | GSTO1 inh conf inactive
COc1cc(OC)cc(-c2c(-c3cccs3)c3cc(-c4ccc(N(C)C)nc4)ccc3n2C)c1	none (no result: Fam108B counter, GSTO1 counter)
COc1ccc(CC(=O)OCC(=O)NC2CCCCC2)cc1OC	none (no result: Fam108B counter, LYPLA2 inh, LYPLA1 counter, GSTO1 counter, PME-1 inh)
CCOC(=O)N1CCC(N2C(=O)c3ccccc3C2Nc2cc(C(=O)OC)cc(C(=O)OC)c2)CC1 (centres undefined)	GSTO1 counter 59 | GSTO1 inh conf inactive
CC1(O)C(=O)C=C2C=C(c3ccsc3)OC=C2C1=O (centres undefined)	GSTO1 counter 46.5 | GSTO1 inh conf inactive
CN1CCC(NC(=O)c2cccc(Oc3ccccc3)c2)CC1	GSTO1 counter 63.5 | GSTO1 inh conf inactive
O=C1COc2ccc(C(=O)NCc3ccc4c(c3)OCO4)cc2N1	GSTO1 counter 43 | GSTO1 inh conf inactive
COCc1[nH][nH]c(=O)c1/C=N/N1CCOCC1	GSTO1 counter 38.3 | GSTO1 inh conf inactive
CCOC(=O)c1c(C)n(C)c2cc([N+](=O)[O-])c(O)c([N+](=O)[O-])c12	none
CCC(=O)OC1(C)C(=O)C=C2C=C(c3ccsc3)OC=C2C1=O (centres undefined)	GSTO1 counter 40.2 | GSTO1 inh conf inactive
COc1ccc(CNc2nc3ccccc3n2C)c(OC)c1	none
COc1ccccc1-c1nc(S(=O)(=O)c2ccccc2)c(N2CCOCC2)o1	none
CC1CCN(C(=O)COc2ccc(S(=O)(=O)N3CCOCC3)cc2)CC1	none
CC1CCCCN1S(=O)(=O)c1ccc(C(=O)Nc2ccccc2-c2nc3ccccc3s2)cc1 (centres undefined)	none
N#CC1=C(N)Oc2n[nH]c(-c3cccnc3)c2C1c1ccc([N+](=O)[O-])o1 (centres undefined)	GSTO1 counter 42.4 | GSTO1 inh conf inactive
CC(C)(C)c1cc[n+](C2=C([O-])c3ccccc3C(=O)/C2=N\S(=O)(=O)c2ccccc2)cc1	GSTO1 counter 87 | GSTO1 inh conf 81
Oc1ccc(C=Nc2cccc3ccccc23)c(O)c1	GSTO1 counter 38.2 | GSTO1 inh conf inactive
N#CC(C#N)=c1ccc2c(c1)NC1(CCCCC1)N=2	GSTO1 counter 68 | GSTO1 inh conf 50
COc1ccc(-c2nc3scc(-c4ccc(OC)c(OC)c4)c3c(=O)o2)cc1	none
O=c1[nH]c(C2CCN(S(=O)(=O)c3ccccc3C(F)(F)F)CC2)nc2c1nnn2Cc1cccc(F)c1	GSTO1 counter 47 | GSTO1 inh conf 50
O=S(=O)(Cc1ccccc1)NCc1cccnc1	none
CCOC(=O)c1c(C)n(C)c2cc(Br)c(O)c(O)c12	GSTO1 counter 45 | GSTO1 inh conf inactive
Oc1ccccc1N1CCN(CC(O)COCc2ccccc2Cl)CC1 (centres undefined)	none
C/C(=N\NC(=O)c1cc(O)ccc1O)c1cccc(NC(=O)c2ccc(Cl)cc2)c1	GSTO1 counter 85.1 | GSTO1 inh conf inactive
COc1ccc(-c2cc(=O)oc3c(O)c(O)ccc23)cc1	GSTO1 counter 57.8 | GSTO1 inh conf inactive
COc1ccc(C(C(=O)NC2CCCCC2)N(C(=O)CCl)c2cccc(Cl)c2)cc1 (centres undefined)	GSTO1 counter 81 | GSTO1 inh conf 90 | GSTO1 ABPP inh 83
COc1cc(C(=O)NCCCc2ccccc2)cc(OC)c1OC	none
O=C(Nc1ccc([N+](=O)[O-])cc1)c1ccccc1F	none
O=C(CCCn1c(SCc2cc(=O)n3cc(Cl)ccc3n2)nc2ccccc2c1=O)NCC1CCCO1 (centres undefined)	none
COc1ccc(C(OCC2CO2)c2ccc(OC)cc2)cc1 (centres undefined)	GSTO1 counter 82.1 | GSTO1 inh conf 91.8 | GSTO1 ABPP inh inactive
COc1ccc(OC)c(/C=C/c2ccc3cccc(O)c3n2)c1	none
CCc1ccc(C(=O)N/N=C/c2cccc3ccccc23)nc1	none
Cc1cc(C(=O)CSc2nnc(N)s2)c(C)n1CCc1ccc(Cl)cc1	none
O=S(=O)(c1ccccc1)N(CC1CO1)c1ccccc1 (centres undefined)	GSTO1 counter 70.8 | GSTO1 inh conf 82.8 | GSTO1 ABPP inh inactive
Cc1cc(C)c(NC(=O)CN2C(=O)NC3(CCCCC3)C2=O)c(Cl)c1	GSTO1 counter 54 | GSTO1 inh conf inactive
CCSc1ccccc1C(=O)NCCCn1ccnc1	none
COc1cc(OC)c([N+](=O)[O-])cc1/C=N/NC(=O)c1ccncc1	GSTO1 counter 49.3 | GSTO1 inh conf inactive
CN(C)c1ccc(CNC(=O)CCNS(=O)(=O)c2cc(Br)cnc2N)cc1	none
COC(CN(C(=O)CCl)C(C(=O)NC1CCCCC1)c1ccc(C)cc1)OC (centres undefined)	GSTO1 counter 93 | GSTO1 inh conf 91 | GSTO1 ABPP inh inactive
Cn1c(-c2ccccc2)cnc1SCC(=O)N1CCCc2ccccc21	none
O=C(Cc1cc(=O)[nH][nH]1)N/N=C/c1c(Cl)cccc1Cl	GSTO1 counter 52.0 | GSTO1 inh conf inactive
O=C(OCc1cc(=O)n2c(n1)sc1ccccc12)c1ccc(O)cc1	none
COc1cc(CNC(C)(C)CO)ccc1OCC(=O)NC(C)(C)C	none
COc1cc(O)cc2cc3c(c(O)c12)C(=O)CC(C)(O)O3 (centres undefined)	GSTO1 counter 47 | GSTO1 inh conf inactive
Cc1nc(-n2nnc3ccccc32)c2c3c(sc2n1)CCCC3	GSTO1 counter 126.9 | GSTO1 inh conf inactive
